# Assay results as given in PubChem BioAssay AID651965 (National Center for Advancing Translational Sciences (NCATS), 2013).
# The campaign covered roughly 340,000 compounds. About 6,400 (1.9%) were called active. Not shown: some 4% with an inconclusive outcome. Many of the other results were omitted from the sample, so actives are more common in it than they were. A number with no mark means an inactive call. Calls follow the shape of the dose curve; as a rule, active = well fitted falling curve with a large enough effect; inconclusive = small, poorly fitted or top-dose-only effect; inactive = no such curve, though single readings can be large or run the other way.
# Molecular target: ATP-dependent Clp protease proteolytic subunit (Bacillus subtilis (strain 168)) (UniProt P80244)
# Experiment: qHTS Assay for Activators of ClpP; also: the source files actives as falling curves though it sought activators and does not explain the sign; nearly all actives have a fitted effect of over 65% in size
# Details: purified B. subtilis ClpP, FRET peptide cleavage, 20 min; series mostly up to 57.5 µM; activity change, negative = active: at the top concentration
# How it was run: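 Buffer: 100 mM Tris/HCl pH8, 100 mM KCl, 0.05% low protease BSA, 2.5% glycerol, 0.01% Tween-20. ClpP 10 microg/mL final; 20 min RT; delta FRET normalized to ADEP and DMSO controls.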
# Potency is read from the fitted curve at half-maximal effect.
# Sequence of ATP-dependent Clp protease proteolytic subunit (Bacillus subtilis (strain 168)) (P80244 whole entry, looked up): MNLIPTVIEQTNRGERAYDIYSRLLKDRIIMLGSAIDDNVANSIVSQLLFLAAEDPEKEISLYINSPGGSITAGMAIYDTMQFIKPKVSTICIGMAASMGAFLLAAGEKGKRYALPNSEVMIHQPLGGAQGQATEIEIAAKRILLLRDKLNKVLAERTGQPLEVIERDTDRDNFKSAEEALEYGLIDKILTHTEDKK
SMILES,"activity change, negative = active [%]",Potency
CN(C)S(=O)(=O)c1cccc(NC(=O)COC(=O)C2(c3ccccc3F)CCCC2)c1,0.268,–
COc1ccc(C(O)C(O)(C(=O)OC(C)C)c2ccc(C)cc2)cc1 (stereo not given),-0.377,–
O=C1NC[C@H](Cc2ccc(O)cc2)N(C[C@H]2CCCN2C[C@H](Cc2ccccc2)N2C[C@H](Cc3ccccc3)N(CCc3ccccc3)C(=O)C2=O)C1=O,-3.18,–
O=C1NCC(c2ccccc2)(c2ccccc2)C(=O)N1,-1.81,–
CSCCC(C(=O)NC(C)(C)C)n1c(-c2ccccc2)nc2ccccc21 (stereo not given),-7.98,–
COc1cccc(C(NC(C)=O)c2nc(-c3ccccc3OC)cs2)c1 (stereo not given),-2.87,–
OC[C@@H]1CN(Cc2cccs2)C[C@H](n2cnc3c(NC4CCCC4)ncnc32)O1,-2.11,–
Cc1cc(NC(=O)Cn2nc(C(F)(F)F)c3c2CCCC3)no1,–,28.2 µM (active)
COc1ccc(CCNC(=O)CSc2nnc3ccc(-c4ccncc4)nn23)cc1,-2.01,–
O=C(Nc1ccccc1)c1ccccc1OCc1ccccc1,-4.41,–
C(=Nc1ccc(/C=C/c2ccnc3ccccc23)cc1)Nc1ccc(/C=C/c2ccnc3ccccc23)cc1,-6.68,–
COc1ccc(C(c2nnnn2C2CCCC2)N2CCN(C/C=C/c3ccccc3)CC2)cc1 (stereo not given),-3.35,–
Brc1cccc[n+]1Cc1cccc(C[n+]2ccccc2Br)c1,-6.97,–
CCn1cc(/C=C(\NC(=O)c2ccc(C)cc2)C(=O)NCCN2CCOCC2)c2ccccc21,0.383,–
CC1(C(=O)NS(=O)(=O)c2ccccc2)CCN1C(=O)c1ccccc1 (stereo not given),-1.98,–
CC1=C2C(=O)OC(c3ccoc3)C2(C)CCC1 (stereo not given),–,25.1 µM (active)
COC(=O)C1(C(=O)OC)C/C=C\CN(S(=O)(=O)c2ccccc2[N+](=O)[O-])CCC1,0.858,–
Nc1nc2cc(Cl)ccc2n1N,0.944,–
CCC(=O)N1CCCC1(C)C(=O)Nc1ccc2c(c1)CCN2C(C)=O (stereo not given),-1.31,–
O=C(Nc1cccc2ccccc12)NC1CC1,3.85,–
CC1(C(=O)NS(=O)(=O)c2cccc(F)c2)CCN1C(=O)c1cccc2ccccc12 (stereo not given),-1.17,–
CCc1nc2ccc(C(=O)Nc3cc(-c4ccccc4)ccc3OC)cn2c1N(CC)CC(=O)N(C)C,4.3,–
COCCNc1ncnc2c1nc1n2CCCC1,0.498,–
COc1ccc(-c2nc(=N)sn2-c2ccccc2)cc1,-2.14,–
COc1nc(N=C(N)N)nc2c(C)cccc12,–,3.16 µM (active)

SMILES,"activity change, negative = active [%]",Potency
Cc1cc(=O)oc2cc(OCC3CC(c4ccccc4Cl)=NO3)ccc12 (stereo not given),–,28.2 µM (active)
CCCC(=O)Nc1cc2nn(-c3ccccc3)nc2cc1C,2.89,–
COc1ccc(CNC(=O)c2ccc3c(O)c(S(=O)(=O)c4ccccc4)c(=O)[nH]c3c2)cc1,-27,–
Cc1cc(OC(C)C(=O)NC2CC(C)(C)NC(C)(C)C2)c2c(C)cc(=O)oc2c1 (stereo not given),3.98,–
COc1ccccc1CNc1nc(Nc2ccccc2Cl)c2sccc2n1,-20.5,–
COc1ccc(NC(=O)C2Cc3c(-c4ccc(Cl)cc4)ccnc3O2)cc1 (stereo not given),-0.108,–
CC1(C(=O)NCc2ccc3c(c2)OCO3)CCN1C(=O)Cc1cccs1 (stereo not given),-0.503,–
O=C(NCc1ccc(Cl)cc1)c1cc(=O)nc2sc(-c3ccccc3)nn12,-10.5,–
COc1cccc(C2C(C(=O)Nc3ccc(C)cc3C)=C(C)Nc3c(C(=O)Nc4ccccc4)cnn32)c1 (stereo not given),-27.6,–
COC(=O)Cn1c(=NC(=O)c2cc(OC)c(OC)c(OC)c2)sc2cc(OC)ccc21,–,2.82 µM (active)
C#CCNC(=O)C[C@@H]1C[C@@]2(C(=O)OCC)CCCC=C2N(Cc2ccco2)C1=O,2,–
COCCCn1cc(CN2CC(N(C)C)CS2(=O)=O)nn1 (stereo not given),-2.45,–
CN(Cc1cn(Cc2ccc(C(F)(F)F)cc2)nn1)C1CN(Cc2cn(Cc3ccc(C(F)(F)F)cc3)nn2)S(=O)(=O)C1 (stereo not given),2.25,–
O=C(NCCN1CCOCC1)c1cc(-c2cccs2)nc2ccccc12,–,28.2 µM (active)
Nc1ccc(/C=C/c2ccnc3ccccc23)c([N+](=O)[O-])c1,0.526,–
COc1cccc(NC(=O)C2(C)CCN2C(=O)CCC2CCCC2)c1 (stereo not given),-0.927,–
O=C(COc1ccc2c3c(c(=O)oc2c1)CCC3)NC1CCCCC1,–,14.1 µM (active)
CC(C)c1nc(N2CCOCC2)c(C#N)c2c1COC(C)(C)C2,–,15.8 µM (active)
CCOc1n[nH]c(-c2ccccc2)n1,-0.612,–
CC(C)C1C(=O)N(Cc2cn(CCC3OCCO3)nn2)CCS(=O)(=O)N1Cc1ccc(-c2ccccc2C(F)(F)F)cc1 (stereo not given),1.59,–
O=C(Nc1ccc2c(c1)OCCO2)C1CCCC1,2.15,–
NC(=O)Cc1ccc2c(c1)[nH]c1ccccc12,-19.7,–
O=C(CNC(=O)c1ccco1)OCC(=O)c1ccccc1,–,25.1 µM (active)
C=C1C(=O)OC2C1CCC(C)=CCCC1(C)OC21 (stereo not given),-0.985,–
Fc1ccc2[nH]c3c(N4CCN(Cc5ccc6c(c5)OCO6)CC4)ncnc3c2c1,-28.2,–
